These results are taken from ChEMBL document CHEMBL1201862, “PubChem BioAssay data set” (2004).

Each structure is given as a SMILES string. Among all 400,000 compounds or so, about 2,100 (0.53%) were called active. Inconclusive results (about 14%) are left out. This is one part of a sample in which actives are shown more often than they occur. How the calls were made is not given here.

For the assay, the target named is Ataxin-2 (Homo sapiens) (UniProt Q99700). Put plainly: qHTS for Inhibitors of ATXN expression. Type of assay: functional. For orientation: qHTS replaces the single test concentration by a dilution series.
Ataxin-2 (Homo sapiens), sequence (Q99700 whole entry): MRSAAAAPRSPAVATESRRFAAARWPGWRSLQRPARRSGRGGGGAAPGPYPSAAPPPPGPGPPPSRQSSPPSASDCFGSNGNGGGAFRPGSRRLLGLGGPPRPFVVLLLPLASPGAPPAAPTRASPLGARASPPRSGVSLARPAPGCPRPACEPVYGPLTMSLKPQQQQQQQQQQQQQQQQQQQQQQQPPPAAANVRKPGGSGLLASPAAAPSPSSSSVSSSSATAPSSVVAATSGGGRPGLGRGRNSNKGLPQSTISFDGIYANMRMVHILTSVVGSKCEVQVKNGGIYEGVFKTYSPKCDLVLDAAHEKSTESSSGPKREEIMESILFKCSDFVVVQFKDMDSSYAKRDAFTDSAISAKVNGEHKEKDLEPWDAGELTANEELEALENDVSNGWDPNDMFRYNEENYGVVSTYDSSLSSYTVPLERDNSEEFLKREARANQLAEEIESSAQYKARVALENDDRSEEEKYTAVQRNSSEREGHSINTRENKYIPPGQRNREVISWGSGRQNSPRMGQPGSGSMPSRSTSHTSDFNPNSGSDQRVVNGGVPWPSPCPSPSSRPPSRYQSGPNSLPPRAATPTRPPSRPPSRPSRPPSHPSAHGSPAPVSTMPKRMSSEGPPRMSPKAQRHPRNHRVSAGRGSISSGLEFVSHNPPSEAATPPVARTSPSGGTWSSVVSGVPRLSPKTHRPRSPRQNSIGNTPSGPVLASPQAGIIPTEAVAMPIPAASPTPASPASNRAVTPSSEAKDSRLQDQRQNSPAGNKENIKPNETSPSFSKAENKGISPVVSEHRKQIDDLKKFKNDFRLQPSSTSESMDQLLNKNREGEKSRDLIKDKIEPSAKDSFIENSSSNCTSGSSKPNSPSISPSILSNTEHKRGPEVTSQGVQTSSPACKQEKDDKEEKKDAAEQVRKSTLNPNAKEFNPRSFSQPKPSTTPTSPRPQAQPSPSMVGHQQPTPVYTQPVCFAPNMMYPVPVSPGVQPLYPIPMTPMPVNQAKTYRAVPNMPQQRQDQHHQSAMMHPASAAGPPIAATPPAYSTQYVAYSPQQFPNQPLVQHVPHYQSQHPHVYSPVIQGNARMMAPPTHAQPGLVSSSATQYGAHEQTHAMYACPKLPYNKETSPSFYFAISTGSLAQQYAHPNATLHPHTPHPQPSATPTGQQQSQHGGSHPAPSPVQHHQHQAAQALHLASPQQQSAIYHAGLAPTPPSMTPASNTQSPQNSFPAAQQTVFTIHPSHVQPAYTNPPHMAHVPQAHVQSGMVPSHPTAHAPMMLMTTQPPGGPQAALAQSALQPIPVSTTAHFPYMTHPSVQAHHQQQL
For the compound `CCOC(O)=C(C(C)=N)C1CC(=O)NC1=O` (stereo unspecified), the Potency result was “inactive”.
The result for `COc1ccc(-c2cc3nc(C)c(CCC(=O)NCc4ccc(F)cc4)c(C)n3n2)c(OC)c1` reads “inactive”.
The result for `CCOC(=O)Cc1csc(NC(=O)CN2CCN(c3ccccc3)CC2)n1` reads “inactive”; that for `Cc1nc(COc2ccccc2Cl)sc1-c1ccnc(N)n1`, “inactive”; that for `O=C(O)c1ccc(OS(=O)(=O)c2cccc(C(F)(F)F)c2)cc1`, “inactive”.
As for `COC(=O)c1ccc2oc(=O)c(S(=O)(=O)c3ccc(C)cc3)cc2c1`, the entry is “inactive”; as for `O=C1c2ccccc2C(Nc2ccc(Cl)cn2)N1c1cccnc1` (stereo unspecified), “inactive”; as for `COc1cc(OC)nc(Nc2nc(C(N)Cc3ccc(Cl)cc3)cs2)n1` (stereo unspecified), 35.5 µM (active).
Turning to `O=[N+]([O-])c1ccc(S(=O)(=O)NCCc2cn3ccccc3n2)cc1`, the Potency entry was “inactive”.
As for `COc1ccc(Cc2c(-c3ccc(OC)c(OC)c3)nc3c(C)cc(Br)cn23)c(C)c1`, the figure is 20 µM (active).
Take `C=CC[C@@H](CC(=O)N(CCO)Cc1ccccc1)C(=O)N[C@H](COC(=O)[C@@H](CC=C)CC(=O)OC(C)(C)C)c1ccccc1`: the Potency was 31.6 µM (active).
As for `CCOCCCn1c(=N)c(C(=O)NCc2cccnc2)cc2c(=O)n3cc(C)ccc3nc21`, the Potency entry was “inactive”.
As for `CCOc1cc(/C=C2\CCCc3c2nc2ccccc2c3C(=O)O)ccc1OC`, the entry is “inactive”; as for `O=C(CN(C(=O)CNC(=O)c1cccs1)c1ccccc1)NC1CCCCC1`, “inactive”.
As for `COc1ccc([N+](=O)[O-])cc1C(=O)Nc1ccc(Cc2ccncc2)cc1`, the entry is “inactive”.
The result for `O=C(COC(=O)c1ccc(Cl)nc1)Nc1ncc(Cl)cc1Cl` reads “inactive”; that for `COc1ccc(C)cc1Nc1n[n+](-c2ccccc2)c(-c2c(OC)ccc3ccccc23)s1`, 20 µM (active).
On to `CCOC(=O)C1CCCN(Cc2ccc(OCc3ccccc3)c(OC)c2)C1` (stereo unspecified), for which the Potency entry was “inactive”.
As for `O=C(CSc1nnnn1C1CC1)N1CCN(c2ccc(O)cc2)CC1`, the entry is “inactive”; as for `CCc1cccc2cc3c(N)c(C(=O)Nc4ccc(S(=O)(=O)N5CCCC5)cc4)sc3nc12`, “inactive”; as for `CN(CCC#N)C(=O)COC(=O)c1c2c(nc3ccccc13)/C(=C/c1ccco1)CC2`, “inactive”.
The result for `Clc1ccc(/C=N/N2CCN(Cc3ccccc3)CC2)cc1` reads “inactive”.
As to `O=[N+]([O-])c1cc(S(=O)(=O)N2CCCCCC2)ccc1F`, the Potency is 35.5 µM (active).
The result for `CCCCCC(=O)N[C@@H](c1ccccc1)[C@@H](O)C(=O)O[C@H]1C[C@@]2(O)[C@@H](OC(=O)c3ccccc3)C3[C@](C)(C(=O)[C@H](OC(C)=O)C(=C1C)C2(C)C)[C@@H](O)C[C@H]1OC[C@@]31OC(C)=O` (stereo partly specified) reads 6.31 µM (active); that for `COc1ccc(-c2csc(NC(=O)CCNC(=O)c3ccco3)n2)cc1OC`, “inactive”; that for `COc1ccc2c(Cl)c(C(=O)N/N=C3\CCCC(=O)C3)sc2c1`, “inactive”.
The result for `COc1ccc2oc3cc(NCCN(C)C)ccc3c(=O)c2c1` reads “inactive”; that for `O=C(Cc1ccc(Cl)cc1)NCCc1ccc(F)cc1`, “inactive”; that for `Cc1ccc(Cc2c(-c3ccco3)nc3ccc(Cl)cn23)cc1`, 25.1 µM (active).
Consider `O=C(CCNC(=O)c1ccc([N+](=O)[O-])cc1)Nc1nccs1`, for which the Potency entry was “inactive”.
As for `CN(CC(=O)Nc1c(Cl)cccc1Cl)C(=O)C1CC(=O)N(Cc2ccccc2)C1` (stereo unspecified), the entry is “inactive”; as for `CC(C)c1ccc(NC(=O)c2cc(S(=O)(=O)NCc3ccccc3Cl)ccc2F)cc1`, 28.2 µM (active); as for `CCN1CCN(C(c2cccs2)C(C)NC(=O)C(C)C)CC1` (stereo unspecified), “inactive”.
As for `Cn1c(=O)n(C)c2cc(NC(=O)CCl)ccc21`, the figure is 28.2 µM (active).
For the compound `COC(=O)c1sc2ccccc2c1NC(=O)c1ccc(S(=O)(=O)N2CCCC(C)C2)cc1` (stereo unspecified), the Potency entry was “inactive”.
The result for `CCOc1cc(/C=N/NC(=O)Nc2ccccc2)ccc1O` reads “inactive”; that for `CC(C)(C)OC(=O)N1CCC(NC(=O)c2[nH]cnc2C(=O)Nc2cccc(Cl)c2)CC1`, 35.5 µM (active); that for `COc1cccc(C(=O)Oc2c(Br)cc(Br)cc2/C=N/NC(=O)c2cc(C)[nH]n2)c1`, “inactive”.
Turning to `Cc1ccc(C(=O)C(C)[n+]2cccc(C(N)=O)c2)cc1` (stereo unspecified), the Potency result was “inactive”.
Consider `CC(=O)Nc1ccc(O)c(-c2nc3ccccc3s2)c1`, for which the Potency result is “inactive”.
On to `COc1ccc(OC)c(Nc2nc(-c3ccncc3)nc3ccccc23)c1`, for which the Potency entry was “inactive”.
The result for `O=C(Oc1ccc(Cl)c2cccnc12)c1cccnc1` reads “inactive”.
Regarding `COc1ccc(Br)cc1CN1CCN(c2ncccn2)CC1`, the Potency entry was “inactive”.
As for `O=C(O)CC/C(=N/NC(=O)CNC(=O)Cc1ccccc1)c1ccccc1`, the entry is “inactive”.
Regarding `COc1ccc(NC2=C(C(C)=O)C(c3ccc(OC)cc3)C(C(C)=O)C(C)(O)C2)cc1` (stereo unspecified), the Potency result was “inactive”.
The result for `COC(=O)c1ccc(NC(=O)CS(=O)(=O)c2ccccc2)cc1` reads “inactive”; that for `COCCNc1nc(NCc2ccc(NC(C)=O)cc2)c2sc(-c3ccccc3)cc2n1`, 31.6 µM (active); that for `CNC(=O)c1ccc(NC(=O)CC2SC(N3CCCC3)=NC2=O)cc1` (stereo unspecified), “inactive”.
As for `C=CCn1c(=N)c(C#N)cc2c(=O)n3ccccc3nc21`, the Potency result is “inactive”.
The result for `CCCCC(CC)CN1C(=O)/C(=C/c2c[nH]nc2-c2ccccc2)SC1=S` (stereo unspecified) reads 22.4 µM (active).
The result for `Cc1ccc(-c2noc(CN(C(=O)c3ccc4c(c3)OCO4)C(C)C)n2)cc1` reads “inactive”; that for `CC(=O)c1c(C)[nH]c(C(=O)Nc2ccc(N3CCCCCC3)cc2)c1C`, “inactive”.
As for `CCN(CC)C(=O)c1cccc(-c2csc(C(C)(O)c3ccc(OC)cc3)n2)c1` (stereo unspecified), the figure is 15.8 µM (active); as for `CCCCN=c1nc(S)n(-c2ccccc2)c(C)c1C(C)=O`, 39.8 µM (active).
As to `COC(=O)C1=C(C)N(c2ccc(OC)cc2)C(C)=C(C(=O)OC)C1c1ccccc1`, the Potency entry is “inactive”.
Take `OC(CN1CCN(C(c2ccccc2)c2ccccc2)CC1)c1ccc(Br)cc1` (stereo unspecified): the Potency entry was “inactive”.
The result for `Cc1c(O)c(CN2CCCCC2)cc2c3c(c(=O)oc12)CCC3` reads “inactive”.
As for `CCN(CC)C(=O)C1=C(C)N(Cc2ccc(C(C)(C)C)cc2)C(=O)C(CC(=O)NCc2cccc3ccccc23)C1` (stereo unspecified), the figure is 25.1 µM (active); as for `COc1ccc(/C=N/n2c(C)nc3sc(C)c(C)c3c2=O)cc1`, “inactive”.
`O=S(=O)(Nc1nc2n(n1)C(c1ccc(F)cc1)C=C(c1ccc(Cl)cc1)N2)c1ccccc1` (stereo unspecified): the Potency result is “inactive”.
The result for `CN1CCN(c2nc3ccccn3c(=O)c2C=C(C#N)C#N)CC1` reads “inactive”.
The result for `COc1c(CC=C(C)C)c(O)cc2oc(=O)c3c4ccc(O)cc4oc3c12` reads “inactive”; that for `COc1ccccc1CNCC(O)Cn1c2ccccc2c2ccccc21` (stereo unspecified), 22.4 µM (active).
The result for `COc1cccc2c1cc1c(=O)n(CC(=O)NCCCN3CCN(C)CC3)nc(C)n12` reads “inactive”; that for `O=C(CN1CCc2ccccc21)Nc1ccc2c(c1)OCCCO2`, “inactive”; that for `O=C(CN1CCN(C(=O)c2c(F)cccc2F)CC1)Nc1ccccc1C(F)(F)F`, “inactive”.
As for `COC(=O)c1sc(-c2ccc(Cl)cc2)cc1NC(=O)/C=C/C(=O)O`, the Potency was 28.2 µM (active).
The result for `CN(C)S(=O)(=O)c1ccc2[nH]cc(/C=C/c3nc4ccccc4c(=O)n3-c3ccccc3)c2c1` reads “inactive”.
As for `COc1ccc(NC(=O)CCC(=O)NCc2ccco2)c([N+](=O)[O-])c1`, the entry is “inactive”; as for `O=C(C=Cc1ccccn1)c1ccccc1`, 35.5 µM (active).
The result for `NCC12CC3CC(C1)CC(c1ccc(Cl)cc1)(C3)C2` reads 44.7 µM (active).
Regarding `O=C(CNCCC1=CCCCC1)Nc1ccc(N2CCCCCC2)cc1`, the Potency is 25.1 µM (active).
As for `Cc1ccc(NS(=O)(=O)c2ccc(C(=O)N3CCN(c4ncccn4)CC3)cc2)cc1`, the entry is “inactive”.
The result for `S=C(Nc1ccc2nc(-c3ccccn3)c(-c3ccccn3)nc2c1)N1CCOCC1` reads “inactive”; that for `O=C(O)c1cc2c(cc1NC(=O)C1CCCC1)OCCO2`, “inactive”; that for `CCc1ccc(NC(=O)COc2ccc(/C=C(/C#N)c3nc4ccccc4[nH]3)cc2OC)cc1`, “inactive”.
With `Cc1cc(O)cc2c(=O)c3ccccc3sc12`, the Potency result was “inactive”.
As for `O=C(CCl)Nc1cccc(S(=O)(=O)NC2=NCCCCC2)c1`, the figure is 11.2 µM (active).
As for `COc1cc2c3nnc(-c4ccc(F)cc4)c-3cn(Cc3cccc(F)c3)c2cc1OC`, the entry is “inactive”.
As for `CCCc1nnc(NC(=O)c2nc(S(=O)(=O)Cc3ccc(C)cc3)ncc2Cl)s1`, the figure is 39.8 µM (active); as for `Cc1ccccc1/C=C/c1cccc[n+]1C`, “inactive”; as for `COc1cccc(CNCCc2c[nH]c3ccccc23)c1OCc1ccccc1F`, 28.2 µM (active).
`Cc1nc(N/N=C/c2cccc([N+](=O)[O-])c2)cc(N2CCCCC2)n1`: the Potency result is “inactive”.
Consider `COc1ccc(-c2cc(=O)oc3c(C)c(O)ccc23)cc1`, for which the Potency result is “inactive”.
As for `O=C(CCN1CCCC1Cc1ccccc1)c1ccc2c(c1)OCCO2` (stereo unspecified), the figure is 31.6 µM (active); as for `CCC(C)n1c(=N)c(C(=O)NCc2ccco2)cc2c(=O)n3cc(C)ccc3nc21` (stereo unspecified), “inactive”.
As for `NS(=O)(=O)c1ccc(CNC(=O)CNC(=O)Cc2ccccc2)cc1`, the entry is “inactive”; as for `CCCCN1C(=O)c2cccc3cc(O)cc(c23)C1=O`, “inactive”; as for `CCCn1nc(NC(=O)c2ccco2)c2cc3cc(C)ccc3nc21`, “inactive”.
As for `COCCSc1ccccc1C(=O)N1CCc2ccccc21`, the entry is “inactive”; as for `COC(=O)C1CCN(C(=O)COC(=O)c2ccc(N3CCCC3=O)cc2)CC1`, “inactive”; as for `N#Cc1ccc2sn(-c3ccccc3)c(=O)c2c1`, 22.4 µM (active).
As to `CCCCN(C(=O)NC(=O)C1=C(N2CCOCC2)/C(=C/c2ccccc2)CC1)S(C)(=O)=O`, the Potency result is “inactive”.
For `O=C(N/N=C/c1cccnc1)c1ccccc1OCc1ccc(Br)cc1`, the Potency entry was “inactive”.
Consider `Cc1cc(-c2cccs2)c2c(N)c(C(=O)c3ccc4c(c3)OCO4)sc2n1`, for which the Potency result was “inactive”.
Turning to `CC(=O)Nc1ccc(NC(=O)C(C)OC(=O)c2ccccc2C(=O)c2ccc(Cl)c([N+](=O)[O-])c2)cc1` (stereo unspecified), the Potency is 39.8 µM (active).
As for `C=CCN1C(=O)[C@@H]2Cc3c([nH]c4ccccc34)C(c3cc(OC)c(OC)c(OC)c3)N2C1=S` (stereo partly specified), the entry is “inactive”.
The result for `CCN(CC)c1ccc(/C=C2\CCC(/C=N/NC(=O)c3ccc(=O)n(C)c3)=C2N2CCOCC2)cc1` reads “inactive”.
For the compound `CCOc1ccccc1C(=O)N(Cc1ccccc1)Cc1cc2cc3c(cc2nc1O)OCCO3`, the Potency is 35.5 µM (active).
As for `CC(C)c1ccc2nc3sc(C(=O)N4CCc5ccccc5C4)c(N)c3cc2c1`, the entry is “inactive”; as for `COc1ccc(Cn2c(C(=O)O)c(CNCCc3cc(OC)ccc3OC)c3ccc(C)cc32)cc1`, 22.4 µM (active).
